Source: publication PMC12820563, “FoxP3 forms a head-to-head dimer in vivo and stabilizes its multimerization on adjacent microsatellites”
Whole data set: some 16,000 sequences, median “rpm ratio (pull-down/input)” near 0.94, cut for the highest 2% near 1.7. The sample as a whole holds a higher share of the highest values than the screen did.

Target: T1, MBP-FoxP1dN (Mus musculus, UniProt P58462 326-579)
T1 sequence: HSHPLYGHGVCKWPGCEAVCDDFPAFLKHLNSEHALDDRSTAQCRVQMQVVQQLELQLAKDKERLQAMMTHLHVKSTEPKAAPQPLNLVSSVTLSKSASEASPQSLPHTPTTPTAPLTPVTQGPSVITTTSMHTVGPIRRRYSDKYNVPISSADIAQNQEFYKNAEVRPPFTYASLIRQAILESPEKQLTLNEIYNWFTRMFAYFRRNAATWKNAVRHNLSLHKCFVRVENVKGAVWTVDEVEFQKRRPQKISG
Assay: PD-seq (MBP pull-down with sequencing); 20 mM Tris-HCl pH 7.5, 100 mM NaCl, 1.5 mM MgCl2, 0.4 uM protein, 0.1 uM dsDNA library, 30 min, room temperature, amylose pull-down; high values mean tight binding
Conditions: protein: recombinant; tags: His6-MBP; chain copies: 2; dsDNA, one strand shown
Method in brief: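 Amylose resin was used to capture complexes formed during 30 min at room temperature in Tris pH 7.5 buffer with NaCl and MgCl2 between 0.4 µM His6-MBP-tagged mouse FoxP3 or FoxP1 fragment lacking the N-terminus, expressed in E. coli, and 0.1 µM Klenow-filled double-stranded degenerate DNA library. After three washes, the DNA was released with proteinase K, barcoded by PCR and sequenced on Illumina. Binding is pooled-replicate reads-per-million enrichment, pull-down over input.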

| Sequence | binding signal |
| --- | --- |
| GATGATTGTTCTCCCAGCTGATGAATTTTTCGGATCGAGTAAACAAATTTTCCTAATCTTTCTGTTCAAGCGCCATCTAC | 0.904 RPM ratio (pull-down/input) |
| GATGATTGTTCTCCCAGCTGATGAATTTTGAATATCGAGTAAACAAATTTTCCTAATCTTTCTGTTCAAGCGCCATCTAC | 1.07 RPM ratio (pull-down/input) |
| GATGATTGTTCTCCCAGCTGATGAATTGAATGGTTCGAGTAAACAAATTTTCCTAATCTTTCTGTTCAAGCGCCATCTAC | 0.852 RPM ratio (pull-down/input) |
| GATGATTGTTCTCCCAGCTGATGAATTCTTTATTTCGAGTAAACAAATTTTCCTAATCTTTCTGTTCAAGCGCCATCTAC | 1.03 RPM ratio (pull-down/input) |
| GATGATTGTTCTCCCAGCTGATGAATTCTATTTGTCGAGTAAACAAATTTTCCTAATCTTTCTGTTCAAGCGCCATCTAC | 2.3 RPM ratio (pull-down/input) |
| GATGATTGTTCTCCCAGCTGATGAATTATCGTGTTCGAGTAAACAAATTTTCCTAATCTTTCTGTTCAAGCGCCATCTAC | 1.08 RPM ratio (pull-down/input) |
| GATGATTGTTCTCCCAGCTGATGAATTATTGTGGTCGAGTAAACAAATTTTCCTAATCTTTCTGTTCAAGCGCCATCTAC | 1.51 RPM ratio (pull-down/input) |
| GATGATTGTTCTCCCAGCTGATGAATTATCCCTGTCGAGTAAACAAATTTTCCTAATCTTTCTGTTCAAGCGCCATCTAC | 0.907 RPM ratio (pull-down/input) |
| GATGATTGTTCTCCCAGCTGATGAATTGTGTTGTTCGAGTAAACAAATTTTCCTAATCTTTCTGTTCAAGCGCCATCTAC | 2.69 RPM ratio (pull-down/input) |
| GATGATTGTTCTCCCAGCTGATGAATTCGATCTATCGAGTAAACAAATTTTCCTAATCTTTCTGTTCAAGCGCCATCTAC | 0.885 RPM ratio (pull-down/input) |
| GATGATTGTTCTCCCAGCTGATGAATTGTGTACTTCGAGTAAACAAATTTTCCTAATCTTTCTGTTCAAGCGCCATCTAC | 1.84 RPM ratio (pull-down/input) |
| GATGATTGTTCTCCCAGCTGATGAATTATGTGAATCGAGTAAACAAATTTTCCTAATCTTTCTGTTCAAGCGCCATCTAC | 1.14 RPM ratio (pull-down/input) |
| GATGATTGTTCTCCCAGCTGATGAATTCTGGGCTTCGAGTAAACAAATTTTCCTAATCTTTCTGTTCAAGCGCCATCTAC | 0.843 RPM ratio (pull-down/input) |
| GATGATTGTTCTCCCAGCTGATGAATTAGAAGCTTCGAGTAAACAAATTTTCCTAATCTTTCTGTTCAAGCGCCATCTAC | 0.996 RPM ratio (pull-down/input) |
| GATGATTGTTCTCCCAGCTGATGAATTTTATGTATCGAGTAAACAAATTTTCCTAATCTTTCTGTTCAAGCGCCATCTAC | 1.71 RPM ratio (pull-down/input) |
| GATGATTGTTCTCCCAGCTGATGAATTTGCAATATCGAGTAAACAAATTTTCCTAATCTTTCTGTTCAAGCGCCATCTAC | 1.34 RPM ratio (pull-down/input) |
| GATGATTGTTCTCCCAGCTGATGAATTTGATTTATCGAGTAAACAAATTTTCCTAATCTTTCTGTTCAAGCGCCATCTAC | 1.23 RPM ratio (pull-down/input) |

| Sequence | binding signal |
| --- | --- |
| GATGATTGTTCTCCCAGCTGATGAATTTGTTATGTCGAGTAAACAAATTTTCCTAATCTTTCTGTTCAAGCGCCATCTAC | 1.55 RPM ratio (pull-down/input) |
| GATGATTGTTCTCCCAGCTGATGAATTCGGGATTTCGAGTAAACAAATTTTCCTAATCTTTCTGTTCAAGCGCCATCTAC | 0.851 RPM ratio (pull-down/input) |
| GATGATTGTTCTCCCAGCTGATGAATTGCGTACGTCGAGTAAACAAATTTTCCTAATCTTTCTGTTCAAGCGCCATCTAC | 1.1 RPM ratio (pull-down/input) |
| GATGATTGTTCTCCCAGCTGATGAATTTATTTTGTCGAGTAAACAAATTTTCCTAATCTTTCTGTTCAAGCGCCATCTAC | 1.62 RPM ratio (pull-down/input) |
| GATGATTGTTCTCCCAGCTGATGAATTGACTAAGTCGAGTAAACAAATTTTCCTAATCTTTCTGTTCAAGCGCCATCTAC | 1.03 RPM ratio (pull-down/input) |
| GATGATTGTTCTCCCAGCTGATGAATTTGCTCGATCGAGTAAACAAATTTTCCTAATCTTTCTGTTCAAGCGCCATCTAC | 0.994 RPM ratio (pull-down/input) |
| GATGATTGTTCTCCCAGCTGATGAATTTTTTTCCTCGAGTAAACAAATTTTCCTAATCTTTCTGTTCAAGCGCCATCTAC | 0.754 RPM ratio (pull-down/input) |
| GATGATTGTTCTCCCAGCTGATGAATTGCCAGTCTCGAGTAAACAAATTTTCCTAATCTTTCTGTTCAAGCGCCATCTAC | 0.829 RPM ratio (pull-down/input) |
| GATGATTGTTCTCCCAGCTGATGAATTTGCTTACTCGAGTAAACAAATTTTCCTAATCTTTCTGTTCAAGCGCCATCTAC | 1.69 RPM ratio (pull-down/input) |
| GATGATTGTTCTCCCAGCTGATGAATTGTTGTCTTCGAGTAAACAAATTTTCCTAATCTTTCTGTTCAAGCGCCATCTAC | 2.29 RPM ratio (pull-down/input) |
| GATGATTGTTCTCCCAGCTGATGAATTTTGATTATCGAGTAAACAAATTTTCCTAATCTTTCTGTTCAAGCGCCATCTAC | 1.79 RPM ratio (pull-down/input) |
| GATGATTGTTCTCCCAGCTGATGAATTATTGCTGTCGAGTAAACAAATTTTCCTAATCTTTCTGTTCAAGCGCCATCTAC | 1.67 RPM ratio (pull-down/input) |
| GATGATTGTTCTCCCAGCTGATGAATTACAAATGTCGAGTAAACAAATTTTCCTAATCTTTCTGTTCAAGCGCCATCTAC | 1.44 RPM ratio (pull-down/input) |
| GATGATTGTTCTCCCAGCTGATGAATTGTTATTATCGAGTAAACAAATTTTCCTAATCTTTCTGTTCAAGCGCCATCTAC | 3.14 RPM ratio (pull-down/input) |
| GATGATTGTTCTCCCAGCTGATGAATTAAACAGGTCGAGTAAACAAATTTTCCTAATCTTTCTGTTCAAGCGCCATCTAC | 1.21 RPM ratio (pull-down/input) |
| GATGATTGTTCTCCCAGCTGATGAATTATTCTTGTCGAGTAAACAAATTTTCCTAATCTTTCTGTTCAAGCGCCATCTAC | 1.16 RPM ratio (pull-down/input) |
